The source of these data is PubChem BioAssay (NCI).

Compounds without any hit were thinned out: in the full panel of roughly 83,000, 20% have a hit.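 Plates (96-well) were seeded with cells, treated with compound at one concentration, and incubated for 48 hours before percent growth was determined.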 A number with no mark means an inactive call. Active and inactive are the calls of the source. Rule for the calls: active = growth percent below 10; inactive = the rest.

Test systems include SR leukemia; RPMI-8226 leukemia; OVCAR-8 ovarian; OVCAR-5 ovarian; OVCAR-4 ovarian; SK-OV-3 ovarian; IGROV1 ovarian; OVCAR-3 ovarian; HS 578T breast; NCI/ADR-RES ovarian; T-47D breast; BT-549 breast; MDA-MB-435 melanoma; SW-620 colon; MCF7 breast; HCT-116 colon; HCC-2998 colon; KM12 colon.
Holding throughout (assay): NCI-60 one-dose screen, 48 h (100 = growth as untreated, 0 = no growth, -100 = all killed)
What all share (settings): 10 µM unless noted

Regarding `COc1cc(Nc2c(C#N)cnn3cc(-c4cnn(CC(C)(C)O)c4)cc23)ccc1Cl`, the growth was 24.3% in the test with SR leukemia; 40.2% in the test with RPMI-8226 leukemia; 46.9% with OVCAR-8 ovarian; 43.8% with OVCAR-5 ovarian; 42.6% in the test on OVCAR-4 ovarian; 4.19% (active) in the test on SK-OV-3 ovarian. Besides, the growth with IGROV1 ovarian is 4.87% (active); with OVCAR-3 ovarian it was 57.6%; in the test with HS 578T breast, 61.9%; in the test on NCI/ADR-RES ovarian, 46.5%; in the test with T-47D breast, 45.1%; with BT-549 breast, 85.5%. Also, the growth was 38.3% in the test with MDA-MB-435 melanoma; 56.5% in the test with SW-620 colon; 48% in the test with MCF7 breast; 40.2% with HCT-116 colon; 84.8% in the test on HCC-2998 colon; 19.1% in the test on KM12 colon.
Turning to `NS(=O)(=O)c1ccc(Nc2nc(N/N=C/c3ccc(Cl)cc3)nc(Nc3ccccc3)n2)cc1`, the growth with SR leukemia was 19%; in the test with RPMI-8226 leukemia, 54.7%; in the test with OVCAR-8 ovarian it was 67.9%; with OVCAR-5 ovarian, 83.4%; with OVCAR-4 ovarian, 83.6%; in the test with SK-OV-3 ovarian, 104%. The growth in the test with IGROV1 ovarian is 66.8%; in the test with OVCAR-3 ovarian it was 70.4%; in the test with HS 578T breast, 64.7%; in the test on NCI/ADR-RES ovarian, 97.5%; in the test on T-47D breast, 44.8%; in the test on BT-549 breast it was 74.9%. Besides, the growth in the test on MDA-MB-435 melanoma is 57.7%; in the test with SW-620 colon, 101%; in the test with MCF7 breast, 38.7%; with HCT-116 colon, 44.3%; in the test on HCC-2998 colon, 76.4%; in the test on KM12 colon, 63.3%.
Consider `COc1cc(C2N=C(NNc3ccccc3)NC(C)=C2C(C)=O)ccc1O` (configuration not stated), for which the growth with SR leukemia was 57.7%; in the test with RPMI-8226 leukemia, 110%; in the test with OVCAR-8 ovarian, 94.2%; with OVCAR-5 ovarian, 92.7%; in the test on OVCAR-4 ovarian, 93%; in the test on SK-OV-3 ovarian, 90.1%. Besides, the growth is 69.9% in the test on IGROV1 ovarian; 122% in the test with OVCAR-3 ovarian; 108% in the test with HS 578T breast; 87.8% in the test on NCI/ADR-RES ovarian; 83.9% with T-47D breast; 123% with BT-549 breast. For the same compound, the growth was 92.5% in the test on MDA-MB-435 melanoma; 82.1% with SW-620 colon; 88.7% in the test on MCF7 breast; 95.1% in the test on HCT-116 colon; 98.9% with HCC-2998 colon; 95.6% in the test on KM12 colon.
Take `CCC1=Cc2cc(OC)ccc2OC12C=Cc1cc(OC)ccc1O2` (configuration not stated): the growth with SR leukemia was 15.8%; in the test with RPMI-8226 leukemia, 19.5%; in the test with OVCAR-8 ovarian, 41.3%; with OVCAR-5 ovarian it was 29.3%; in the test with OVCAR-4 ovarian, 56.8%; with SK-OV-3 ovarian, 24%. For the same compound, the growth was 30.1% with IGROV1 ovarian; 16% with OVCAR-3 ovarian; 15.3% in the test on HS 578T breast; 11.7% in the test on NCI/ADR-RES ovarian; 52.8% in the test on T-47D breast; 75.3% in the test with BT-549 breast. For the same compound, the growth in the test on MDA-MB-435 melanoma was -28.5% (active); in the test on SW-620 colon it was 28.3%; with MCF7 breast it was 15.3%; in the test with HCT-116 colon, 14.2%; in the test with HCC-2998 colon it was 22.9%; in the test with KM12 colon, 19.3%.
For the compound `NS(=O)(=O)c1ccc(-n2cc(CN3CCNCC3)nn2)cc1`, the growth is 100% with SR leukemia; 110% with RPMI-8226 leukemia; 110% in the test on OVCAR-8 ovarian; 106% with OVCAR-5 ovarian; 105% with OVCAR-4 ovarian; 110% in the test with SK-OV-3 ovarian. For the same compound, the growth in the test with IGROV1 ovarian is 112%; in the test on OVCAR-3 ovarian it was 111%; with HS 578T breast, 111%; in the test with NCI/ADR-RES ovarian, 111%; in the test on T-47D breast, 107%; in the test on BT-549 breast it was 110%. In addition, the growth with MDA-MB-435 melanoma is 106%; with SW-620 colon, 109%; in the test on MCF7 breast, 98.9%; in the test with HCT-116 colon, 107%; with HCC-2998 colon, 101%; with KM12 colon it was 105%.
Consider `CCn1c(SCC(=O)Nc2cccc(C(=O)/C=C/c3ccc(C)cc3)c2)nc2ccccc2c1=O`, for which the growth in the test with SR leukemia was 56.4%; in the test with RPMI-8226 leukemia, 7.2% (active); with OVCAR-8 ovarian, 90.9%; in the test on OVCAR-5 ovarian, 97.6%; with OVCAR-4 ovarian, 80%; in the test on SK-OV-3 ovarian, 110%. The growth was 77.1% in the test on IGROV1 ovarian; 43.9% with OVCAR-3 ovarian; 101% in the test with HS 578T breast; 91% in the test with NCI/ADR-RES ovarian; 70.7% in the test with T-47D breast; 93.3% in the test with BT-549 breast. Also, the growth was 75.4% in the test with MDA-MB-435 melanoma; 51.4% in the test on SW-620 colon; 19.7% with MCF7 breast; 10.8% in the test with HCT-116 colon; 78.7% with HCC-2998 colon; 77.4% with KM12 colon.
Turning to `C=C1CC[C@@H]2[C@](C)(CO)[C@H](O)CC[C@@]2(C)[C@@H]1C/C(O)=C1\CCOC1=O`, the growth in the test with SR leukemia is 83.6%; in the test on RPMI-8226 leukemia it was 83.8%; with OVCAR-8 ovarian it was 98.5%; in the test on OVCAR-5 ovarian, 120%; in the test with OVCAR-4 ovarian it was 94.7%; with SK-OV-3 ovarian it was 113%. In addition, the growth in the test with IGROV1 ovarian is 107%; in the test with OVCAR-3 ovarian it was 93.2%; in the test with HS 578T breast it was 92.3%; in the test with NCI/ADR-RES ovarian it was 98%; in the test with T-47D breast, 96.6%; in the test with BT-549 breast it was 109%. For the same compound, the growth is 94.6% in the test with MDA-MB-435 melanoma; 94.9% in the test on SW-620 colon; 77% in the test on MCF7 breast; 95.4% in the test with HCT-116 colon; 104% in the test with HCC-2998 colon; 111% with KM12 colon.
As to `Cn1ccnc1C(=O)/C=C/c1ccc(CNC(=O)c2ccc(Cl)cc2)cc1`, the growth was 4.17% (active) with SR leukemia; -13.7% (active) in the test on RPMI-8226 leukemia; 24.6% in the test on OVCAR-8 ovarian; 11% in the test on OVCAR-5 ovarian; 37.9% in the test on OVCAR-4 ovarian; 43.1% in the test on SK-OV-3 ovarian. For the same compound, the growth in the test on IGROV1 ovarian was 12.2%; in the test on OVCAR-3 ovarian, 17%; in the test on HS 578T breast it was 28.1%; in the test on NCI/ADR-RES ovarian it was 10.4%; in the test on T-47D breast it was 34%; in the test on BT-549 breast, 16.5%. For the same compound, the growth with MDA-MB-435 melanoma is 22.6%; in the test with SW-620 colon, 9.22% (active); in the test on MCF7 breast, 10.5%; in the test with HCT-116 colon it was -1.09% (active); in the test on HCC-2998 colon it was 13.1%; with KM12 colon, 9.07% (active).
In the case of `CCCCNNC(=O)c1ccc(-c2cccc(F)c2F)cc1`, the growth in the test on SR leukemia is 25.2%; in the test on RPMI-8226 leukemia it was 5.02% (active); with OVCAR-8 ovarian it was 20.8%; in the test on OVCAR-5 ovarian, 24.9%; in the test with OVCAR-4 ovarian it was 41.5%; with SK-OV-3 ovarian it was 47.2%. Also, the growth is 31.3% in the test with IGROV1 ovarian; 44.6% in the test with OVCAR-3 ovarian; 41.2% in the test on HS 578T breast; 13.4% in the test on NCI/ADR-RES ovarian; 3.16% (active) in the test with T-47D breast; 58.6% with BT-549 breast. The growth with MDA-MB-435 melanoma is 25.4%; with SW-620 colon, 20.7%; with MCF7 breast, 15.9%; in the test on HCT-116 colon, 13.9%; in the test with HCC-2998 colon, 37.9%; with KM12 colon, 44.6%.
